# From PubChem BioAssay (Tox21)
# Values without a mark were called inactive. Results filed as inconclusive are left out. Entries that show only a call come without a potency. Calls of active or inactive are those of the source. Calls come from the whole dose curve; as a rule, active = well fitted curve in the direction sought with a large enough effect in the repeat runs; inconclusive = weak or mixed curves; inactive = no such curve, though single readings can be large; an effect the other way counts as inactive or inconclusive.
# Legend:
# [1] = qHTS RealTime-Glo MT Cell Viability Assay in HEK293 cells - 0 hour (AID 1224880); note: top concentration of the series differs between compounds; nearly all actives have a fitted effect of over 45% in size
# Summary of the method: (§1)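 Luminescence readout at each listed time point; HEK293, 600 cells/well, RealTime-Glo MT reagent added with cells; compounds pinned (23 nL in DMSO) after 5 h at 37 C; continuous culture at 37 C.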
# [2] = A CellTox Green Cytotoxicity Assay to monitor cytotoxicity in HEK293 cells - 32 hour (AID 1224881); note: nearly all actives have a fitted effect of over 40% in size; note: potency is the fitted concentration of half-maximal effect
# Summary of the method: (§2)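 Read-out: fluorescence of a cell-impermeant cyanine dye staining DNA of dead cells, proportional to cytotoxicity. HEK293, 600 cells/well with reagent, compound (23 nL DMSO) added after 5 h; reads at 0, 8, 16, 24, 32, 40 h.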
# [3] = A CellTox Green Cytotoxicity Assay to monitor cytotoxicity in HepG2 cells - 0 hour (AID 1224882); note: nearly all actives have a fitted effect of over 35% in size; note: potency is the fitted concentration of half-maximal effect
# Summary of the method: (§3)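 HepG2, 600 cells/well premixed w/ CellTox Green; 5 h settle, 37 C/5% CO2; pintool cpd add (DMSO); 37 C, 40 h; fluorescence read at 0, 8, 16, 24, 32, 40 h.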
# [4] = A CellTox Green Cytotoxicity Assay to monitor cytotoxicity in HepG2 cells - 32 hour (AID 1224883); note: nearly all actives have a fitted effect of over 50% in size; note: potency is the fitted concentration of half-maximal effect
# Summary of the method: as §3
# [5] = A CellTox Green Cytotoxicity Assay to monitor cytotoxicity in HEK293 cells - 8 hour (AID 1224884); note: nearly all actives have a fitted effect of over 35% in size; note: potency is the fitted concentration of half-maximal effect
# Summary of the method: as §2
# [6] = qHTS RealTime-Glo MT Cell Viability Assay in HepG2 cells - 16 hour (AID 1224885); note: nearly all actives have a fitted effect of over 50% in size
# Summary of the method: (§4)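 HepG2 suspension premixed with RealTime-Glo reagents is plated at 600 cells per well and left 5 h at 37 C/5% CO2. Compounds in DMSO then go in, and bioluminescence reflecting viable cell number is recorded over 40 h.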
# [7] = qHTS RealTime-Glo MT Cell Viability Assay in HEK293 cells - 24 hour (AID 1224886); note: nearly all actives have a fitted effect of over 50% in size; note: potency is the fitted concentration of half-maximal effect
# Summary of the method: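 Reads taken at 0, 8, 16, 24, 32 and 40 h from the same wells. HEK293 cells (600/well) carried RealTime-Glo reagents from seeding, with compound added after a 5 h settle at 37 C.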
# [8] = qHTS RealTime-Glo MT Cell Viability Assay in HEK293 cells - 8 hour (AID 1224887); note: nearly all actives have a fitted effect of over 50% in size; note: potency is the fitted concentration of half-maximal effect
# Summary of the method: as §1
# [9] = A CellTox Green Cytotoxicity Assay to monitor cytotoxicity in HEK293 cells - 16 hour (AID 1224888); note: nearly all actives have a fitted effect of over 35% in size; note: potency is the fitted concentration of half-maximal effect
# Summary of the method: as §2
# [10] = qHTS RealTime-Glo MT Cell Viability Assay in HepG2 cells - 0 hour (AID 1224889); note: nearly all actives have a fitted effect of over 50% in size
# Summary of the method: as §4
# [11] = A CellTox Green Cytotoxicity Assay to monitor cytotoxicity in HepG2 cells - 8 hour (AID 1224890); note: nearly all actives have a fitted effect of over 45% in size; note: potency is the fitted concentration of half-maximal effect
# Summary of the method: as §3
# [12] = qHTS assay to identify small molecule antagonists of the estrogen receptor alpha (ER-alpha) signaling pathway using the BG1 cell line in the presence of 0.1 nM 17-beta-estradiol - cell viability counter screen (AID 1259241); note: nearly all actives have a fitted effect of over 40% in size
# Summary of the method: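 Following 5 days in phenol red-free medium with charcoal-stripped serum, VM7Luc4E2 cells received test compounds alongside 0.1 nM 17beta-estradiol (final) at 37C for 22 hr. Live cells were then quantified via protease-substrate fluorescence.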
# [13] = qHTS assay to identify small molecule antagonists of the androgen receptor (AR) signaling pathway using the MDA cell line in the presence of 0.5 nM R1881 - cell viability counter screen (AID 1259242); note: nearly all actives have a fitted effect of over 45% in size
# Summary of the method: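 Live-cell protease fluorescence, CellTiter-Fluor, 30 min at 37C. Cells: MDA-kb2, 3,000/well, preincubated 5 hr. Compounds plus 0.5 nM R1881 final, 16 hr, 37C, 0% CO2.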
# [14] = qHTS assay to identify small molecule HDAC inhibitors (AID 1259364);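 note: wild-type HCT-116 cells with endogenous class I/II HDAC activity; top concentration of the series differs between compounds; nearly all actives have a fitted effect of over 45% in size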
# Summary of the method: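 HCT-116 (wild type), 1,500 cells/well, overnight; compound 2 hr 37C 5% CO2; HDAC-Glo I/II reagent 30 min RT; luminescence readout.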
# [15] = qHTS assay to identify small molecule HDAC inhibitors - cell viability counter screen (AID 1259365)
# Summary of the method: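 HCT-116 wild-type, overnight attachment; 2hr drug exposure, 37C; CellTiter-Glo luminescent ATP readout after 30min RT.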
# [16] = qHTS assay to identify small molecule agonists of the sonic hedgehog signaling (Shh) pathway - cell viability counter screen (AID 1259366); note: nearly all actives have a fitted effect of over 50% in size; note: potency is the fitted concentration of half-maximal effect
# Summary of the method: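 Compounds in DMSO were pin-transferred onto 3T3 Gli1-Luc cells that had settled 4hr; plates then stood 24hr at 37C and 5% CO2. One hour before the end, CellTiter-Fluor was added and fluorescence recorded.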
# [17] = qHTS assay to identify small molecule antagonists of the sonic hedgehog signaling (Shh) pathway - cell viability counter screen (AID 1259367); note: nearly all actives have a fitted effect of over 55% in size
# Summary of the method: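 Cytotoxicity was assessed in parallel with Shh reporter activity by measuring live-cell protease fluorescence (CellTiter-Fluor) in NIH/3T3 cells stably carrying Gli1-Luc, treated with compound under conditioned medium stimulation for 23 hr plus 1 hr reagent incubation.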
# [18] = target: Estrogen receptor (Homo sapiens) (UniProt P03372); assay: qHTS assay to identify small molecule antagonists of the estrogen receptor alpha (ER-alpha) signaling pathway using the BG1 cell line in the presence of 0.1 nM 17-beta-estradiol (AID 1259244); note: nearly all actives have a fitted effect of over 50% in size
# Summary of the method: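 Luminescence after ONE-Glo (30 min, room temperature) measured ERE-luciferase activity in VM7Luc4E2 cells treated 22 h with compound and 0.1 nM final 17beta-estradiol as stimulator.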
# [19] = target: Androgen receptor (Homo sapiens) (UniProt P10275); assay: qHTS assay to identify small molecule antagonists of the androgen receptor (AR) signaling pathway using the MDA cell line in the presence of 0.5 nM R1881 (AID 1259243); note: nearly all actives have a fitted effect of over 50% in size
# Summary of the method: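 MDA-kb2, MMTV-luc (AR/GR elements); 3,000 cells/well; cpd + 0.5 nM R1881 final; 16 hr 37C, 0% CO2; ONE-Glo 30 min RT; luminescence.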
# Estrogen receptor (Homo sapiens), sequence (P03372 whole entry, looked up): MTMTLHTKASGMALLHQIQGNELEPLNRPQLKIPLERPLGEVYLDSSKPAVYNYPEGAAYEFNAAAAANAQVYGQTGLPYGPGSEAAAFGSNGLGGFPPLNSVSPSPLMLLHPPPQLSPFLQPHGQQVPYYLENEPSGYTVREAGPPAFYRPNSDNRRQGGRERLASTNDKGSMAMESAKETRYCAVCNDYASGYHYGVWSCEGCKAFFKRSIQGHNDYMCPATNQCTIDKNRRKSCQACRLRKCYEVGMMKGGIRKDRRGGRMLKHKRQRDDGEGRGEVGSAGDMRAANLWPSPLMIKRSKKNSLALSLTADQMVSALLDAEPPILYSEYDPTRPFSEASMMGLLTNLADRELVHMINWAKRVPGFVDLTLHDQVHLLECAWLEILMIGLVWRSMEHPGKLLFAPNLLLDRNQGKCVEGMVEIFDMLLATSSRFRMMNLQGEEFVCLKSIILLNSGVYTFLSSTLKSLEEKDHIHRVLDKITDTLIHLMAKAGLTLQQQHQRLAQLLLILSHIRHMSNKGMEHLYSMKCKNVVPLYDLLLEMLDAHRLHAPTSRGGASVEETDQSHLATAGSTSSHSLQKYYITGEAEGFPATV
# Androgen receptor (Homo sapiens), sequence (P10275 whole entry, looked up): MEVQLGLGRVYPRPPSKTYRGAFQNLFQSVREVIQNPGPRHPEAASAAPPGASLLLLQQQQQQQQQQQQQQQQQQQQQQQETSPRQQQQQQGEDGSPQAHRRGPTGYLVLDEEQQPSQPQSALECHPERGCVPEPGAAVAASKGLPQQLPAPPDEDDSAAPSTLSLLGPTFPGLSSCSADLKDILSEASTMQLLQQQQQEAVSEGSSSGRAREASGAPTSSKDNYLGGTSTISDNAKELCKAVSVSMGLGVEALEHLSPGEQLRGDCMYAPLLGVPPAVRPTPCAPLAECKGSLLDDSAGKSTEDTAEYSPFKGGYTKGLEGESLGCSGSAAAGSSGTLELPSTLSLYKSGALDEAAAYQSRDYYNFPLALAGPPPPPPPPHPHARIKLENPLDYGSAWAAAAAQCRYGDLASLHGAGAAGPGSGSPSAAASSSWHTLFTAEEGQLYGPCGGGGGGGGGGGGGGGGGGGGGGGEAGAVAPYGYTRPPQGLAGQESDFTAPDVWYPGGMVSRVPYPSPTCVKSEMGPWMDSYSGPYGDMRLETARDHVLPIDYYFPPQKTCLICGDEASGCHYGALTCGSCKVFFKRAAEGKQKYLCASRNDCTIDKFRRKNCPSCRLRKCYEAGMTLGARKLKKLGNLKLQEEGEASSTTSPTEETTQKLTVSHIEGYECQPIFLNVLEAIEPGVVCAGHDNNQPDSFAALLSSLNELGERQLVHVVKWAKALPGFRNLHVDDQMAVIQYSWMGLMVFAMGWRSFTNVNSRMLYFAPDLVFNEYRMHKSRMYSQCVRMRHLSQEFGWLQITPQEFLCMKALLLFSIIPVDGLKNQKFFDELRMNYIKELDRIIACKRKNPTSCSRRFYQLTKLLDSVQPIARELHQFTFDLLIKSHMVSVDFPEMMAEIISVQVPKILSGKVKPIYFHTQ
SMILES,Potency [1],Potency [2],Potency [3],Potency [4],Potency [5],Potency [6],Potency [7],Potency [8],Potency [9],Potency [10],Potency [11],Potency [12],Potency [13],Potency [14],Potency [15],Potency [16],Potency [17],Potency [18],Potency [19]
COc1nn(C(=O)NS(=O)(=O)c2ccccc2OC(F)(F)F)c(=O)n1C,inactive,20 µM (active),39.9 µM (active),39.9 µM (active),31.7 µM (active),inactive,inactive,inactive,22.4 µM (active),inactive,39.9 µM (active),inactive,inactive,inactive,inactive,inactive,inactive,–,–
CC/C(=N\OC/C=C/Cl)C1=C(O)CC(C2CCOCC2)CC1=O (stereo not drawn),inactive,inactive,inactive,inactive,inactive,inactive,inactive,inactive,inactive,inactive,inactive,inactive,inactive,inactive,inactive,inactive,inactive,–,–
CCCCc1c(C)nc(NCC)nc1OS(=O)(=O)N(C)C,inactive,inactive,inactive,inactive,inactive,inactive,12.3 µM (active),9.77 µM (active),inactive,inactive,inactive,inactive,inactive,inactive,inactive,30.6 µM (active),–,–,–
O=[N+]([O-])c1ccccc1CCl,inactive,inactive,inactive,inactive,inactive,inactive,inactive,inactive,inactive,inactive,inactive,–,inactive,–,inactive,inactive,inactive,inactive,–
Nc1ccc([N+](=O)[O-])cc1[N+](=O)[O-],inactive,inactive,inactive,inactive,inactive,inactive,inactive,inactive,inactive,inactive,inactive,–,inactive,inactive,inactive,–,inactive,inactive,–
CCCCCCCCOC(=O)c1ccc(C(=O)OCCCCCCCC)c(C(=O)OCCCCCCCC)c1,inactive,inactive,inactive,inactive,inactive,inactive,inactive,inactive,inactive,inactive,inactive,inactive,inactive,inactive,inactive,inactive,inactive,–,–
CCBr,inactive,inactive,inactive,inactive,inactive,inactive,inactive,inactive,inactive,inactive,inactive,inactive,inactive,–,inactive,inactive,inactive,inactive,–
O=S(=O)(Cl)c1ccccc1,inactive,inactive,inactive,inactive,inactive,inactive,inactive,inactive,inactive,inactive,inactive,inactive,inactive,inactive,inactive,inactive,inactive,–,–
C=CC(=O)OCCCCO,inactive,inactive,inactive,inactive,inactive,inactive,inactive,inactive,inactive,inactive,inactive,–,inactive,inactive,inactive,61.1 µM (active),–,inactive,–
NNC(=O)c1cccnc1,inactive,inactive,inactive,inactive,inactive,inactive,inactive,inactive,inactive,inactive,inactive,inactive,inactive,–,inactive,inactive,inactive,inactive,–
CCOS(C)(=O)=O,inactive,inactive,inactive,inactive,inactive,inactive,inactive,inactive,inactive,inactive,inactive,inactive,inactive,inactive,inactive,inactive,inactive,–,–
CCCCCCC#N,inactive,inactive,inactive,inactive,inactive,inactive,inactive,inactive,inactive,inactive,inactive,–,inactive,inactive,inactive,inactive,inactive,inactive,–
NC(=O)C(Cl)(Cl)Cl,inactive,inactive,inactive,inactive,inactive,inactive,inactive,inactive,inactive,inactive,inactive,–,inactive,inactive,inactive,inactive,–,inactive,–
Clc1cc(Cl)c(Cl)c(Cl)c1,inactive,inactive,inactive,inactive,inactive,inactive,inactive,inactive,inactive,inactive,inactive,inactive,inactive,inactive,inactive,inactive,inactive,inactive,–
O=C=Nc1ccc(Cl)cc1,inactive,inactive,inactive,inactive,inactive,inactive,inactive,inactive,inactive,inactive,inactive,inactive,inactive,–,inactive,inactive,–,inactive,–
ClCc1cccc(Cl)c1,inactive,inactive,inactive,inactive,inactive,inactive,inactive,inactive,inactive,inactive,inactive,–,inactive,inactive,inactive,inactive,inactive,inactive,inactive
